Several values for one entry are separate records, joined by “and”; a condition that tells them apart may be missing. Identical values can stand only once. The panel holds about 83,000 compounds, 20% with a hit somewhere; the sample as a whole holds those more often.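 Method: cells in 96-well plates; compound added at one concentration; 48 h incubation; percent growth measured; values under 10 scored active.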 Activity calls are given as the source filed them.

Common to all, as to assay: NCI-60 one-dose screen, 48 h (100 = growth as untreated, 0 = no growth, -100 = all killed)
Settings in all cases: 10 µM unless noted

Assay [1] has as its system NCI-H23 lung.
The test system of assay [2] is NCI-H226 lung.
Assay [3] deals with NCI-H322M lung.
Assay [4] concerns HOP-62 NSCLC.
For assay [5], the system named is NCI-H460 lung.
The test system of assay [6] is HOP-92 NSCLC.
The subject of assay [7] is NCI-H522 lung.
The subject of assay [8] is A549/ATCC NSCLC.
For assay [9], the system named is 786-0 renal.
In assay [10] the test system is COLO 205 colon.

For `O=C(Nc1ccc(Cl)c(Cl)c1)Nc1ccc(Cl)c(Cl)c1`, the growth in [1] was -36.5% (active) and 4.84% (active); in [2], 23.7% (inactive); in assay [3], -93.6% (active) and 19.2% (inactive); in assay [4] it was -83.4% (active) and 40.8% (inactive); in assay [5] it was -63.6% (active) and 4.34% (active); in assay [6] it was -86.2% (active) and -5.71% (active). Further, the growth was -83.9% (active) and 6.21% (active) in [7]; -63% (active) and 17.6% (inactive) in [8]; -63.1% (active) and 20.4% (inactive) in assay [9]; -86.9% (active) and 17.1% (inactive) in assay [10].

`C=C(c1ccc(C(=O)O)cc1)c1cc2c(cc1C)C(C)(C)CCC2(C)C`: the growth in assay [1] was 81.7% (inactive) and 81.9% (inactive); in [2] it was 76% (inactive) and 86.3% (inactive); in assay [3], 72% (inactive); in [4], 79.7% (inactive) and 67.3% (inactive); in assay [5], 83.4% (inactive) and 79% (inactive); in assay [6], 68.4% (inactive). Besides, the growth in [7] was 52.4% (inactive) and 61.4% (inactive); in assay [8], 52.1% (inactive) and 31.2% (inactive); in [9] it was 79.1% (inactive) and 80.1% (inactive); in [10], 135% (inactive) and 118% (inactive).

On to `CN1C(=O)N(C)C2(c3ccccc3)N(CC(=O)Nc3ccccc3O)C(=O)NC12c1ccccc1` (stereo not given), for which the growth in assay [1] was 101% (inactive); in [2] it was 90.7% (inactive); in assay [3] it was 100% (inactive); in assay [4] it was 102% (inactive); in assay [5] it was 106% (inactive); in assay [6], 107% (inactive). Moreover, the growth is 86.2% (inactive) in [7], 109% (inactive) in assay [8], 103% (inactive) in assay [9] and 110% (inactive) in [10].

Take `COc1ccc(/C=C/C(=O)c2cc3c(N)c(C(=O)Nc4ccccc4Cl)sc3nc2C)cc1`: the growth in assay [1] is 52.3% (inactive); in [2], 27.4% (inactive); in assay [3], 62.3% (inactive); in assay [4], 45.3% (inactive); in [5], 32.6% (inactive); in [6], 9.45% (active). For the same compound, the growth in [7] was 15.4% (inactive); in assay [8] it was 33.8% (inactive); in assay [9] it was -20.4% (active); in assay [10], 69.8% (inactive).

Turning to `COc1cc(/C=C2\C(=O)N(CCCCn3c4ccccc4c(=O)c4ccccc43)c3ccccc32)cc(OC)c1O`, the growth was 71.6% (inactive) in assay [1]; 91.5% (inactive) in [2]; 86% (inactive) in assay [3]; 102% (inactive) in [4]; 60% (inactive) in assay [5]; 65.7% (inactive) in assay [6]. In addition, the growth in assay [7] was 27.4% (inactive); in [8] it was 95.4% (inactive); in [9], 88.3% (inactive); in assay [10], 107% (inactive).

As for `COc1ccc(C/C(C)=C(/c2ccc(OCCN3CCCCCC3)cc2)c2ccc(OC(=O)c3ccccc3)cc2)cc1`, the growth in assay [1] is 109% (inactive); in assay [2], 110% (inactive); in [3] it was 102% (inactive); in assay [4] it was 91.3% (inactive); in assay [5] it was 110% (inactive); in [6], 105% (inactive). Moreover, the growth in assay [7] was 75.6% (inactive); in assay [8], 97.5% (inactive); in assay [9], 96.8% (inactive); in assay [10], 113% (inactive).

With `O=C(Nc1ccc2ncsc2c1)c1csc(Nc2ccc3[nH]ncc3c2)n1`, the growth in [1] was 62% (inactive); in [2] it was 59% (inactive); in [3] it was 51.5% (inactive); in [4], 61.7% (inactive); in assay [5], 19.5% (inactive); in assay [6], 67.5% (inactive). Besides, the growth in [7] was 24.7% (inactive); in assay [8], 44.3% (inactive); in assay [9] it was 42.8% (inactive); in [10], 31.2% (inactive).

Regarding `Cc1ccc(-c2nc3nc(-c4ccc(Br)cc4)nc(N4CCCNCC4)c3o2)cc1`, the growth in assay [1] was 97.9% (inactive); in assay [2] it was 103% (inactive); in assay [3], 68.9% (inactive); in assay [4] it was 82% (inactive); in assay [5], -73% (active); in assay [6], 91.7% (inactive). Also, the growth is 72.6% (inactive) in assay [7], -74.7% (active) in [8], -90.6% (active) in assay [9] and -49% (active) in assay [10].

`COc1ccc(-c2c[nH]c(C(=O)O)c2-c2cc(OC)c(OC)c(OC)c2)cc1`: the growth in assay [1] is 48.5% (inactive); in [2], 88.9% (inactive); in assay [3] it was 47.9% (inactive); in assay [4], 37.3% (inactive); in assay [5], 14.4% (inactive); in assay [6], 32.2% (inactive). Moreover, the growth in assay [7] was 28.1% (inactive); in assay [8], 49.4% (inactive); in assay [9] it was 31.3% (inactive); in [10], 14.7% (inactive).

`O=C(CCl)n1nnnc1Cc1ccccc1`: the growth in [1] was 102% (inactive); in [2], 104% (inactive); in assay [3], 102% (inactive); in [4] it was 90.2% (inactive); in [5], 108% (inactive); in assay [6], 102% (inactive). For the same compound, the growth in [7] is 90.8% (inactive); in [8], 92.2% (inactive); in assay [9], 95% (inactive); in assay [10] it was 111% (inactive).

Turning to `Nc1ccc(S(=O)(=O)c2ccc(N)cc2)cc1`, the growth in [1] is 99.8% (inactive) and 99.3% (inactive); in [2], 92.2% (inactive) and 103% (inactive); in [3], 96.7% (inactive) and 81.5% (inactive); in assay [4], 107% (inactive); in assay [5] it was 109% (inactive) and 102% (inactive); in assay [6], 70.4% (inactive) and 87% (inactive). Also, the growth in assay [7] is 110% (inactive) and 94.6% (inactive); in assay [8], 98.5% (inactive); in [9], 103% (inactive) and 112% (inactive); in [10], 115% (inactive) and 95.2% (inactive).

On to `Cc1[nH]c(C(=O)Nc2nc3ccc(NC(=O)CCN)cc3s2)c(Cl)c1Cl`, for which the growth was 37.4% (inactive) in [1]; 86.7% (inactive) in [2]; 94% (inactive) in [3]; 74.6% (inactive) in [4]; 42.6% (inactive) in assay [5]; 73.9% (inactive) in assay [6]. Moreover, the growth in assay [7] is 85.5% (inactive); in [8], 95.8% (inactive); in [9] it was 92.1% (inactive); in [10], 104% (inactive).

For `NCCOCCOc1ccccc1`, the growth was 97.2% (inactive) in assay [1]; 103% (inactive) in assay [2]; 96.1% (inactive) in [3]; 109% (inactive) in assay [4]; 103% (inactive) in [5]; 64.8% (inactive) in [6]. Besides, the growth in [7] is 93.1% (inactive); in [8] it was 104% (inactive); in assay [9] it was 100% (inactive); in assay [10], 113% (inactive).

The record behind these values is PubChem BioAssay (NCI).
